Assay results: PubChem BioAssay (EPA / NIEHS)
The source made the active and inactive calls. The calls were made as follows: active = hit-call score of the fitted dose curve at least 0.9, where 1 is the maximum; inactive = score below 0.9.

Columns and labels:
Conditions in all cases: mRNA level, 48 h; actives raise or lower the signal
[1] = read-out: matrix metalloproteinase-10 (MMP10), MMP10 (gene 4319); assay: LTEA_HepaRG_MMP10: Life Technologies and Expression Analysis (LTEA) Assay for matrix metalloproteinase-10 (MMP10) using HepaRG (AID 2283517)
In short: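 In differentiated HepaRG cultures kept in 0.5% DMSO, test chemicals act for 48 h over an eight-point range with a top dose of 100 uM. Expression is then quantified by TaqMan RT-PCR against ACTB, GAPDH and POLR2A.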

MYC, MYC (gene 4609) = assay: LTEA_HepaRG_MYC: Life Technologies and Expression Analysis (LTEA) Assay for MYC using HepaRG (AID 2283518)
In short: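 Expression changes were scored by TaqMan qRT-PCR with ACTB, GAPDH and POLR2A normalization. Cultures in serum-free induction medium received duplicate 8-point concentration series, highest 100 uM, for 48 h; DMSO (0.5%) served as baseline.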

[2] = read-out: matrix metalloproteinase-3 (MMP3), MMP3 (gene 4314); assay: LTEA_HepaRG_MMP3: Life Technologies and Expression Analysis (LTEA) Assay for matrix metalloproteinase-3 (MMP3) using HepaRG (AID 2283519)
In short: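 Human liver HepaRG cultures received chemicals (top concentration 100 uM, 0.5% DMSO) for 48 h in duplicate. MMP3 mRNA induction or loss was then assessed via TaqMan qRT-PCR with housekeeping-gene normalisation.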

[3] = read-out: Paternally Expressed 10 (PEG10), PEG10 (gene 23089); assay: LTEA_HepaRG_PEG10: Life Technologies and Expression Analysis (LTEA) Assay for Paternally Expressed 10 (PEG10) using HepaRG (AID 2283520);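 as to AC50: differentiated HepaRG human liver cells in serum-free induction medium with 0.5% DMSO; PEG10 transcript by qRT-PCR normalised to ACTB GAPDH and POLR2A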
In short: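 qRT-PCR read-out: PEG10 mRNA normalised to three housekeeping genes, fitted bidirectionally against 0.5% DMSO vehicle. HepaRG cells received test chemicals for 48 h in serum-free induction medium, 8 points, top 100 uM, half-log steps.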

[4] = read-out: Nuclear factor NF-kappa-B p105 subunit (Homo sapiens) (UniProt P19838); assay: LTEA_HepaRG_NFKB1: Life Technologies and Expression Analysis (LTEA) Assay for Nuclear Factor Kappa B Subunit 1 (NFKB1) using HepaRG (AID 2283521);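 also: differentiated human HepaRG liver cells in serum-free induction medium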
In short: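 NFKB1 transcript was measured by TaqMan qRT-PCR on Fluidigm arrays, normalised to three housekeeping genes and fitted in both directions against 0.5% DMSO. HepaRG cells were dosed in duplicate for 48 h in serum-free induction medium, eight half-log steps from 100 uM.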

[5] = read-out: Phosphatase and tensin (PTEN), PTEN (gene 5728); assay: LTEA_HepaRG_PTEN: Life Technologies and Expression Analysis (LTEA) Assay for Phosphatase and tensin (PTEN) using HepaRG (AID 2283523)
In short: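 Expression of PTEN is quantified in the human liver line HepaRG following two days of dosing (top concentration 100 uM, half-log dilutions, 0.5% DMSO). Values derive from bidirectional curve fitting relative to DMSO controls.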

[6] = read-out: solute carrier (SLC22A1), SLC22A1 (gene 6580); assay: LTEA_HepaRG_SLC22A1: Life Technologies and Expression Analysis (LTEA) Assay for solute carrier (SLC22A1) using HepaRG (AID 2283524);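 as to AC50: differentiated human HepaRG liver cells in serum-free induction medium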
In short: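 Transcript induction or suppression of SLC22A1 in human HepaRG cultures is scored after 48 h chemical treatment, with DMSO (0.5%) as baseline for bidirectional fitting. Concentrations span eight half-log points topping at 100 uM.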

[7] = read-out: Pyruvate Dehydrogenase Kinase 4 (PDK4), PDK4 (gene 5166); assay: LTEA_HepaRG_PDK4: Life Technologies and Expression Analysis (LTEA) Assay for Pyruvate Dehydrogenase Kinase 4 (PDK4) using HepaRG (AID 2283525)
In short: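 Eight-point, half-log concentration series (max 100 uM, 0.5% DMSO) applied to differentiated HepaRG cells for 48 h in duplicate. Endpoint: PDK4 mRNA induction or repression by qRT-PCR against DMSO baseline.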

[8] = read-out: NAD(P)H dehydrogenase [quinone] 1 (NQO1), NQO1 (gene 1728); assay: LTEA_HepaRG_NQO1: Life Technologies and Expression Analysis (LTEA) Assay for NAD(P)H dehydrogenase [quinone] 1 (NQO1) using HepaRG (AID 2283526)
In short: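 qRT-PCR read-out (Fluidigm TaqMan), normalized to three housekeeping genes, after 48 h chemical exposure of HepaRG cells. Concentrations: eight points, top 100 uM, half-log steps, 0.5% DMSO vehicle. Gain or loss of signal fitted relative to DMSO.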

[9] = read-out: Nuclear factor erythroid 2-related factor 2 (Homo sapiens) (UniProt Q16236); assay: LTEA_HepaRG_NFE2L2: Life Technologies and Expression Analysis (LTEA) Assay for Nuclear factor erythroid 2-related factor 2 (NFE2L2) Transcription Factor using HepaRG (AID 2283527)
In short: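 Human liver HepaRG line treated in duplicate for 48 h with an eight-point series topping at 100 uM. Gene expression of NFE2L2 by qRT-PCR, bidirectionally fitted against the vehicle control.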

[10] = read-out: succinate dehydrogenase complex iron sulfur subunit B (SDHB), SDHB (gene 6390); assay: LTEA_HepaRG_SDHB: Life Technologies and Expression Analysis (LTEA) Assay for succinate dehydrogenase complex iron sulfur subunit B (SDHB) using HepaRG (AID 2283528)
In short: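 SDHB transcript level read by TaqMan qRT-PCR, housekeeping-normalised (ACTB, GAPDH, POLR2A), after 48 h chemical treatment of plated HepaRG cells; eight concentrations top 100 uM, half-log steps, 0.5% DMSO, duplicates; fitted both directions against DMSO.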

[11] = read-out: Signal transducer and activator of transcription 3 (Homo sapiens) (UniProt P40763); assay: LTEA_HepaRG_STAT3: Life Technologies and Expression Analysis (LTEA) Assay for Signal transducer and activator of transcription (STAT3) using HepaRG (AID 2283529)
In short: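 In this transcriptional endpoint, HepaRG cultures receive test chemicals at up to 100 uM for 48 h, tested in duplicate. STAT3 mRNA is normalized to ACTB, GAPDH and POLR2A.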

[12] = read-out: solute carrier (SLCO1B1), SLCO1B1 (gene 10599); assay: LTEA_HepaRG_SLCO1B1: Life Technologies and Expression Analysis (LTEA) Assay for solute carrier (SLCO1B1) using HepaRG (AID 2283530)
In short: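 Human HepaRG cultures treated for 48 h with an eight-concentration half-log series topping at 100 uM; SLCO1B1 measured by qRT-PCR and fitted bidirectionally relative to DMSO.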

[13] = read-out: sulfotransferase 2A1 (SULT2A1), SULT2A1 (gene 6822); assay: LTEA_HepaRG_SULT2A1: Life Technologies and Expression Analysis (LTEA) Assay for sulfotransferase 2A1 (SULT2A1) using HepaRG (AID 2283531)
In short: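 Gene-expression endpoint in a human liver cell line: SULT2A1 mRNA change after 48 h chemical treatment, curves fitted in both directions relative to 0.5% DMSO vehicle. Concentrations spanned eight half-log steps from 100 uM.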

[14] = read-out: Transforming Growth Factor (TGFA), TGFA (gene 7039); assay: LTEA_HepaRG_TGFA: Life Technologies and Expression Analysis (LTEA) Assay for Transforming Growth Factor (TGFA) using HepaRG (AID 2283532)
In short: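 Gene expression of TGFA was quantified by qRT-PCR after human HepaRG cells were treated for 48 h with test chemicals (eight concentrations, highest 100 uM, 0.5% DMSO). Activity in either direction was fitted relative to DMSO.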

[15] = read-out: Transforming Growth Factor (TGFB1), TGFB1 (gene 7040); assay: LTEA_HepaRG_TGFB1: Life Technologies and Expression Analysis (LTEA) Assay for Transforming Growth Factor (TGFB1) Transporter using HepaRG (AID 2283533)
In short: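 Eight-point concentration-response (max 100 uM, half-log) in HepaRG under serum-free induction conditions, 48 h. TGFB1 mRNA by qRT-PCR, housekeeping-normalized.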

TIMP1, TIMP1 (gene 7076) = assay: LTEA_HepaRG_TIMP1: Life Technologies and Expression Analysis (LTEA) Assay for TIMP1 using HepaRG (AID 2283534);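 also: TaqMan qRT-PCR signal normalized to ACTB GAPDH and POLR2A housekeeping genes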
In short: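 TIMP1 induction or repression in HepaRG cells after 48 h chemical exposure (eight concentrations, highest 100 uM), assessed by normalized qRT-PCR with bidirectional fitting to DMSO controls.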

[16] = read-out: Tumor necrosis factor receptor 1 (TNFRSF1A), TNFRSF1A (gene 7132); assay: LTEA_HepaRG_TNFRSF1A: Life Technologies and Expression Analysis (LTEA) Assay for Tumor necrosis factor receptor 1 (TNFRSF1A) using HepaRG (AID 2283535)
In short: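 Assay uses 48 h chemical treatment of differentiated HepaRG monolayers, tested in duplicate at eight concentrations from 100 uM downward in 0.5% DMSO. mRNA is normalized to ACTB, GAPDH and POLR2A, with induction or suppression fitted relative to vehicle.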

[17] = read-out: Thyroid Hormone Responsive (THRSP), THRSP (gene 7069); assay: LTEA_HepaRG_THRSP: Life Technologies and Expression Analysis (LTEA) Assay for Thyroid Hormone Responsive (THRSP) using HepaRG (AID 2283536)
In short: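 Cell model: human HepaRG, approx. 100,000 cells/well, 0.5% DMSO vehicle. Exposure lasts 48 h; phenobarbital 1 mM serves as induction positive control. Gene expression is measured by qRT-PCR against three endogenous control genes.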

[18] = read-out: Protein phosphatase 2A (PPP2R4), PTPA (gene 5524); assay: LTEA_HepaRG_PPP2R4: Life Technologies and Expression Analysis (LTEA) Assay for Protein phosphatase 2A (PPP2R4) using HepaRG (AID 2283522)
In short: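 HepaRG, 48 h exposure, 8-pt half-log series from 100 uM, 0.5% DMSO vehicle, duplicates. Readout: PPP2R4 mRNA, Fluidigm qRT-PCR, housekeeping-normalized. Bidirectional curve fit vs DMSO baseline.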

Measured: AC50

Chain of Nuclear factor NF-kappa-B p105 subunit (Homo sapiens) (P19838 whole entry, looked up): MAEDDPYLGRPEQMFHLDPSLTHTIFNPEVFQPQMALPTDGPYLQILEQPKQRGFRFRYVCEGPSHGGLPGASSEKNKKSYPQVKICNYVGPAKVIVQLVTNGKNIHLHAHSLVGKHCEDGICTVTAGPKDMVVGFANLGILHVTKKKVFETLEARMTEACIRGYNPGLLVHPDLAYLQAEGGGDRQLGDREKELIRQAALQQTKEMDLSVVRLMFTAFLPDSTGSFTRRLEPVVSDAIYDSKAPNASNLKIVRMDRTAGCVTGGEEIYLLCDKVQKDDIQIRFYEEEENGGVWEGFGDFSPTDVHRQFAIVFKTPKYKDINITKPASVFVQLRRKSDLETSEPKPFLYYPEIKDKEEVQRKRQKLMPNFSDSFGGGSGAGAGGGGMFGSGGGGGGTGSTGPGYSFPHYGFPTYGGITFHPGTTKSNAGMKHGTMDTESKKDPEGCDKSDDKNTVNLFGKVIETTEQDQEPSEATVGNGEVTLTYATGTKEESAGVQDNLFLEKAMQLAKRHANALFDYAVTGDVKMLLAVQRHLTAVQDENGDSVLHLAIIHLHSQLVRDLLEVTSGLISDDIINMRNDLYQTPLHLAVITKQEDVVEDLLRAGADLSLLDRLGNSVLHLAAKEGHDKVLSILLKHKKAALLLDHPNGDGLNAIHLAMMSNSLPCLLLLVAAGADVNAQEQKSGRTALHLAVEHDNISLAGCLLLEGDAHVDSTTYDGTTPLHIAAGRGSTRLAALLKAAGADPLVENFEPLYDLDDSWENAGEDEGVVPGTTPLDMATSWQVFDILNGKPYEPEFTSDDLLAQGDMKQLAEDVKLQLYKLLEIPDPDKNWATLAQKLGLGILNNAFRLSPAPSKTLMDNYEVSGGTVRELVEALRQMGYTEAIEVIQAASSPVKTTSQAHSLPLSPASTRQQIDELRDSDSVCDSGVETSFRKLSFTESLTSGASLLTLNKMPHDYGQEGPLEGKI
Chain of Nuclear factor erythroid 2-related factor 2 (Homo sapiens) (Q16236 whole entry, looked up): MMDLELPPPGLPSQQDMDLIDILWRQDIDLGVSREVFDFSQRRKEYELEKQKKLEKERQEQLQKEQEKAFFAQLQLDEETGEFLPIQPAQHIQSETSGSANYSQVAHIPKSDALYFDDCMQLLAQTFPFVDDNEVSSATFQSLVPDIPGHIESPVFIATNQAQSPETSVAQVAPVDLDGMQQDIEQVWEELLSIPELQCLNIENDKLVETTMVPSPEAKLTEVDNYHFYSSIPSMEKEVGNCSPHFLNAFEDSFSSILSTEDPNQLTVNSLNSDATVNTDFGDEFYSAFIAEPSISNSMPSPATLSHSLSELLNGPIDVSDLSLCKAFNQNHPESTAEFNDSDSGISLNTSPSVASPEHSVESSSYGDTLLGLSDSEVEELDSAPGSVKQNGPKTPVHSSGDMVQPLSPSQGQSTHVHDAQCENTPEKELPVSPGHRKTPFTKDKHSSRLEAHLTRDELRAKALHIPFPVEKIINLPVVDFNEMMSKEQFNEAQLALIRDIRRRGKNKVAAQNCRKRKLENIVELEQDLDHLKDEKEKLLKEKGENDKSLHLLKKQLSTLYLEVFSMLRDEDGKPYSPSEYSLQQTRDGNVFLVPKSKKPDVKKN
Chain of Signal transducer and activator of transcription 3 (Homo sapiens) (P40763 whole entry, looked up): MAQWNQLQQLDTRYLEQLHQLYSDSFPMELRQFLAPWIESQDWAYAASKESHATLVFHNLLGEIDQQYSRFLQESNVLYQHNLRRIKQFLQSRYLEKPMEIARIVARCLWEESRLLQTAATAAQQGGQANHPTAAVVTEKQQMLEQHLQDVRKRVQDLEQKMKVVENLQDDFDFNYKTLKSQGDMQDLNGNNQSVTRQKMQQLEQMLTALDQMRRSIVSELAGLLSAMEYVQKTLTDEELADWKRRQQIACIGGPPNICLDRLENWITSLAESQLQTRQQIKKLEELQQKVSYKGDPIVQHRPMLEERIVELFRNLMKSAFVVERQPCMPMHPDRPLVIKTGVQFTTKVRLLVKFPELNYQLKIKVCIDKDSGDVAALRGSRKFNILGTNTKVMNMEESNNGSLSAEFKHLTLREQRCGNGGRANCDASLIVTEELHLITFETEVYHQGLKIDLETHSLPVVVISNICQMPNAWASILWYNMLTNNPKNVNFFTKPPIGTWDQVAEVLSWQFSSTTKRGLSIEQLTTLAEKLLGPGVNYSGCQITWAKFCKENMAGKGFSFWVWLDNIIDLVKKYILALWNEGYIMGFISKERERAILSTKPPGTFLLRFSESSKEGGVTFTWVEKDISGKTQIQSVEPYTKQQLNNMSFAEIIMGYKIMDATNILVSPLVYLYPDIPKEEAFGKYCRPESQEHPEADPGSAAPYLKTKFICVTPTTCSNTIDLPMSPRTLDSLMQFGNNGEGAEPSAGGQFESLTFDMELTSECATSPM

CCn1nc(Cc2ccccc2)cc1C1CCN(C[C@H]2C[C@H](N(C)[C@@H](C(=O)O)C(C)C)C[C@@H]2c2cccc(F)c2)CC1
active: [6] 12.4 µM | [15] 73.3 µM
not listed: [18]
inactive: all other assays above

CNS(=O)(=O)c1cc(C(=O)N2CCC(CCN3C4CCC3CC(n3c(C)nc5ccccc53)C4)(c3cccc(F)c3)CC2)c(Cl)cc1F (stereo not given)
active: MYC, MYC (gene 4609) 26.1 µM | [3] 13.3 µM | [6] 18.8 µM | [7] 28.9 µM | [10] 17.3 µM | [12] 13.1 µM | [13] 9.92 µM | [15] 19.4 µM
not listed: [18]
inactive: all other assays above

On1ccccc1=S
not listed: [18]
inactive: all other assays above

Cn1cnc([N+](=O)[O-])c1Sc1ncnc2nc[nH]c12
active: MYC, MYC (gene 4609) 6.38 µM | [2] 1.9 µM | [3] 1.66 µM | [6] 16.1 µM | [7] 6.61 µM | [12] 1.62 µM | [15] 12.8 µM | [17] 10.7 µM
not listed: [18]
inactive: all other assays above

C1N2CN3CN1CN(C2)C3
not listed: [18]
inactive: all other assays above

O=C(O)c1cc(N=Nc2ccc(S(=O)(=O)Nc3ccccn3)cc2)ccc1O
not listed: [14] | TIMP1, TIMP1 (gene 7076) | [18]
inactive: all other assays above

CCNc1ccccc1
not listed: [18]
inactive: all other assays above

Cc1c(-c2cccnc2)c2ccccc2n1CCCCC(=O)O
active: [7] 27.6 µM
not listed: [6]
inactive: all other assays above

O=C1OC(=O)C2C3C=CC(C3)C12 (stereo not given)
not listed: [4]
inactive: all other assays above

CCOC(=O)c1ccc(C2CCC(NC[C@H](O)COc3ccc(O)c(NS(C)(=O)=O)c3)CC2)cc1 (stereo not given in full)
not listed: [4]
inactive: all other assays above

CCCCC(CC)COC(=O)c1ccc(C(=O)OCC(CC)CCCC)cc1 (stereo not given)
not listed: [4]
inactive: all other assays above

Oc1ccc2c(c1)-c1ccccc1C2
active: MYC, MYC (gene 4609) 33.3 µM | [7] 25.2 µM | [9] 21.4 µM | [17] 13.9 µM
not listed: [4]
inactive: all other assays above

CC1(C)C(=O)N(Br)C(=O)N1Br
not listed: [4] | [18]
inactive: all other assays above

CC(=O)OCCC(C)C
not listed: [4] | [18]
inactive: all other assays above

CC(=O)c1ccc2c(c1)[C@H](NC(=O)c1ccc(F)cc1)[C@@H](O)C(C)(C)O2
not listed: [4]
inactive: all other assays above

CC/C(=C\C(=N/O)C(N)=O)C(C)[N+](=O)[O-] (stereo not given)
not listed: [4] | [18]
inactive: all other assays above

Cn1c(=O)cc(Oc2ccc(F)cc2F)c2cnc(NCC(C)(C)O)nc21
active: MYC, MYC (gene 4609) 22.1 µM | [2] 22.1 µM | [9] 1.3 µM
not listed: [4]
inactive: all other assays above

CC1=CC(=O)CC(C)(C)C1
not listed: [4]
inactive: all other assays above

COc1ccc2sc(C(=O)Nc3nnn[nH]3)c(OC(C)C)c2c1
active: MYC, MYC (gene 4609) 38 µM | [2] 27.1 µM | [3] 35.8 µM | [6] 97.4 µM | [7] 32.5 µM | [9] 27.6 µM | [12] 81.7 µM | [13] 78.4 µM | [14] 34 µM | [16] 39 µM | [17] 50 µM
inactive: [1] | [5] | [8] | [10] | [11] | [15] | TIMP1, TIMP1 (gene 7076)
